Assay [1] in a line: resazurin metabolic signal in HepG2 cells – cell-based, resazurin fluorescence, 24 h, PK04 Diversity Set, profiling panel (AID 1172). Note: test concentration not given here. To be noted: HepG2 viability, higher = more signal. (In general: The colour change of resazurin is a common sign of viable cells or microbes.)
A short description of assay [2]: budding yeast growth changes without added modifier – OD600, strain BY4716, 24 h, basal condition, primary screen (AID 1173). Particulars: S. cerevisiae BY4716 growth, OD600, 24 h; higher = more signal, called active from +8 up or from −8 down.
A short description of assay [3]: viability profiling in MM1S myeloma cells – cell-based, resazurin fluorescence, basal, 24 h, PK04 Diversity Set, profiling panel (AID 1174).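 Note: MM1S multiple myeloma cell line; test concentration not given here.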 To be noted: higher = more signal, called active from +8 up or from −8 down.
In assay [4] the target is Dihydroorotate dehydrogenase (quinone), mitochondrial (Plasmodium falciparum (isolate 3D7)) (UniProt Q08210). In words: inhibition of P. falciparum DHODH – biochemical, C-terminal His tag, absorbance 600 nm, primary screen (AID 1175).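 Note: recombinant parasite enzyme with a five histidine tag at its C terminus; test concentration not given here.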 To be noted: PfDHODH enzyme, DCIP absorbance 600 nm; higher = more signal, called active from +8 up or from −8 down.
Assay [5] in a line: inhibition of PAO1 biofilm formation – strain PAO1, LB-PBS medium, absorbance 600 nm, primary screen (AID 1176). Note: test concentration not given here. Particulars: P. aeruginosa PAO1 growth/biofilm, A600, 12 h; higher = more signal.
Assay [6] in a line: growth modulation of vineyard yeast isolate – strain RM11-1a, OD600, basal, 24 h, primary screen (AID 1177).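 Note: cultures grown under basal conditions with no added stressor; test concentration not given here.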 Particulars: S. cerevisiae RM11-1a growth, OD600, 24 h; higher = more signal, called active from +8 up or from −8 down.
A short description of assay [7]: growth of efflux-deficient E. coli DRC39 – strain DRC39, OD650, 24 h, E. coli filamentation inducers, primary screen (AID 1178).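 Note: growth measured as culture turbidity by optical density at 650 nm; test concentration not given here.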 To be noted: E. coli DRC39 acrAB, higher = more signal, called active from +8 up or from −8 down.
A short description of assay [8]: growth of efflux-deficient E. coli DRC39 – strain DRC39, OD650, 48 h, E. coli filamentation inducers, primary screen (AID 1179).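 Note: screen aims at cell division blockers that make cells filament.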 Particulars: E. coli DRC39 delta-acrAB growth, higher = more signal, called active from +8 up or from −8 down.
The nature of assay [9]: viability profiling in RPMI8226 myeloma cells – cell-based, resazurin fluorescence, basal, 24 h, PK04 Diversity Set, profiling panel (AID 1180).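 Note: RPMI8826 multiple myeloma cell line at 5000 cells per well; test concentration not given here.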 To be noted: higher = more signal.
The target of assay [10] is E3 ubiquitin-protein ligase XIAP (Homo sapiens) (UniProt P98170). In words: small molecules binding XIAP protein – biophysical, small-molecule microarray, fluorescence 635 nm, primary screen (AID 1181).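 Note: score merges 667 nm emission and signal to noise over triplicate slides.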 To be noted: higher = more signal.

Active and inactive are the calls of the source. Unless noted, the rule behind the calls is not given here.

E3 ubiquitin-protein ligase XIAP (Homo sapiens), sequence (P98170 whole entry, looked up): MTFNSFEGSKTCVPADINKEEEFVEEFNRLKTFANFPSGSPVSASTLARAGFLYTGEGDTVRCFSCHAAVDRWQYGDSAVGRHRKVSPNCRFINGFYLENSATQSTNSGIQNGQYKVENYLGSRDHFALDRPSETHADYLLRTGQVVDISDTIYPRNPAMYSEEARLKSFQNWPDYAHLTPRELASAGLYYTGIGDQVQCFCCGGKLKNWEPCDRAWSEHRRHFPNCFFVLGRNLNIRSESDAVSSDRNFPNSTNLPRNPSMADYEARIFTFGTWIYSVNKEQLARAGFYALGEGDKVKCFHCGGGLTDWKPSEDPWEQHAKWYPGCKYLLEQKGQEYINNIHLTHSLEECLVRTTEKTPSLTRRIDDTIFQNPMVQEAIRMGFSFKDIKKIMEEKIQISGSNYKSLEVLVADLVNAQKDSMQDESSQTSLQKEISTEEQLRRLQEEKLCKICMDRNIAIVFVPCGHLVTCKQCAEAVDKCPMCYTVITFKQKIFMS
Dihydroorotate dehydrogenase (quinone), mitochondrial (Plasmodium falciparum (isolate 3D7)), sequence (Q08210 whole entry, looked up): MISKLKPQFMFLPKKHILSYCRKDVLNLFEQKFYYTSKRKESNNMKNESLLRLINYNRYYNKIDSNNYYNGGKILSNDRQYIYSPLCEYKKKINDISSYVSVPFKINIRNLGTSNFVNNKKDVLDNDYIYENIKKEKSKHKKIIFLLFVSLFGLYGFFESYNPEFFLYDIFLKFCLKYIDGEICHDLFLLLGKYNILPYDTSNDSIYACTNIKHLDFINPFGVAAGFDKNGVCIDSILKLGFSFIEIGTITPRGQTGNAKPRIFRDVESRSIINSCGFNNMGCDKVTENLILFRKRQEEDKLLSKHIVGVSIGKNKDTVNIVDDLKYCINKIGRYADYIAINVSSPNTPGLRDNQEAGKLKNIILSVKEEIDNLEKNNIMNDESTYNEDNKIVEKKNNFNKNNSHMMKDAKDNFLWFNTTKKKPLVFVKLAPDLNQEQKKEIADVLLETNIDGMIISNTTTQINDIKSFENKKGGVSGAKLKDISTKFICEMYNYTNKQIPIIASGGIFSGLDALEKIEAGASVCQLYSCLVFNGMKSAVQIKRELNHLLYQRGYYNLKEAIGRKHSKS

On to `CCCCC#C[C@@H]1C=C[C@H](Oc2ccc(C(=O)OC)cc2)[C@@H](COC(=O)OCC)O1`, for which the z-score in assay [1] was 0.257; in [2], -4.46 (inactive); in assay [3], -1.6 (inactive); in [5], 0.472 (inactive); in [6], -0.37 (inactive); in [7], -0.301 (inactive). Moreover, the z-score is -0.0901 (inactive) in [8] and -1.08 in [9]. Besides, the composite z-score in [4] is -0.189 (inactive); in assay [10], -0.194.

As for `CC(C)(C)N1C(=O)[C@H]2[C@H]3[C@H](O)[C@H](O)CC(=NO[C@@H]4O[C@H](CO)[C@@H](O)[C@H](O)[C@H]4O)[C@H]3CC[C@H]2C1=O`, the z-score was -0.849 in assay [1]; -1.3 (inactive) in [2]; -0.623 (inactive) in assay [3]; 1.15 (inactive) in assay [5]; 0.339 (inactive) in [6]; -0.341 (inactive) in assay [7]. The values for the z-score in assay [8] and in assay [9] were -1.45 (inactive) and -0.817, respectively. Moreover, the results for the composite z-score in [4] and in [10] were -0.982 (inactive) and -0.142, respectively.

For `CO[C@@H]1C=CCC(=O)N[C@@H](C)C(=O)OC[C@@H](OC)[C@H](C)CCCC(=O)OC[C@H]1C`, the z-score was 0.287 in assay [1]; -0.445 (inactive) in assay [2]; 0.719 (inactive) in [3]; -0.479 (inactive) in assay [5]; -0.935 (inactive) in assay [6]; 0.853 (inactive) in [7]. Also, the z-score in assay [8] was 0.174 (inactive); in assay [9], 1.58. Further, the values for the composite z-score in assay [4] and in assay [10] were -1.38 (inactive) and -0.269, respectively.

As for `COC(=O)NCC=Cc1nc(CCCO)co1`, the z-score in assay [1] was -0.0091; in assay [2], 0.41 (inactive); in assay [3], -0.295 (inactive); in assay [5], -0.245 (inactive); in assay [6], 0.414 (inactive); in assay [7], 0.107 (inactive). The z-score in [8] was 0.438 (inactive); in assay [9], -0.626. Also, the composite z-score is -0.706 (inactive) in assay [4] and -0.117 in assay [10].

On to `C=CC[C@@H]1C=C[C@H](ON=C(C)CCN2CCc3nc(-c4ccccc4)c(-c4ccccc4)cc3C2)[C@@H](CO)O1`, for which the z-score in [1] is -0.244; in assay [2] it was -1.96 (inactive); in assay [3] it was -2.02 (inactive); in [5] it was 0.0767 (inactive); in assay [6] it was 0.124 (inactive); in assay [7], 0.921 (inactive). Further, the z-score was 0.392 (inactive) in [8] and 0.365 in assay [9]. Moreover, the composite z-score is -0.126 (inactive) in [4] and -0.12 in assay [10].

On to `COc1ccc(COC(=O)NN=C2C[C@@H](O)[C@@H](O)[C@@H]3[C@@H]4C(=O)N(c5ccc(F)cc5F)C(=O)[C@@H]4CC[C@H]23)cc1`, for which the z-score in assay [1] is -0.238; in assay [2], -0.291 (inactive); in assay [3], 0.317 (inactive); in assay [5], 0.307 (inactive); in assay [6], -0.461 (inactive); in assay [7], -0.0692 (inactive). In addition, the z-score in assay [8] is 0.138 (inactive); in assay [9] it was 0.643. Moreover, the composite z-score in assay [4] is 0.0067 (inactive); in assay [10] it was 0.0674.

In the case of `O=C1C=C[C@@H](O)[C@@H]2[C@@H]3C(=O)N(C[C@@H]4CCCO4)C(=O)[C@@H]3CC[C@@H]12`, the z-score in assay [1] is 0.111; in assay [2] it was 0.499 (inactive); in [3], 0.561 (inactive); in [5] it was -0.425 (inactive); in [6], 0.0539 (inactive); in assay [7] it was 0.117 (inactive). Further, the z-score in assay [8] is -0.282 (inactive); in assay [9], 0.91. The composite z-score in assay [4] is -0.0546 (inactive); in [10], 0.0032.

Turning to `CO[C@@H]1COC(=O)[C@H](CCSC)NC(=O)CC=C[C@@H](C)COC(=O)[C@H](C)NC(=O)CC=C[C@H]1C`, the z-score in assay [1] was 0.356; in assay [2], -1.15 (inactive); in [3], 0.457 (inactive); in assay [5], -0.838 (inactive); in assay [6], -0.224 (inactive); in assay [7] it was 0.916 (inactive). The z-score in [8] was 0.577 (inactive); in assay [9], 0.693. For the same compound, the composite z-score in assay [4] was 0.262 (inactive); in assay [10], -0.324.

Take `CC(CCN1CCCCc2nc(C)c(C)cc21)=NOC[C@@H](O)COCc1ccco1`: the z-score in [1] was -0.862; in assay [2], -0.0954 (inactive); in assay [3] it was -0.399 (inactive); in assay [5], -0.16 (inactive); in assay [6], 0.0681 (inactive); in [7] it was -0.0051 (inactive). The z-score in assay [8] was 0.562 (inactive); in assay [9], -0.688. In addition, the composite z-score is -0.441 (inactive) in assay [4] and 0.0251 in assay [10].

As to `C=CC[C@@H]1C=C[C@H](ON=C2[C@H]3CCn4c(=O)n(-c5ccccc5)c(=O)n4[C@H]3[C@H](O)[C@@H]3O[C@H]23)[C@@H](CO)O1`, the z-score in [1] was -0.684; in assay [2], 0.695 (inactive); in [3] it was -0.646 (inactive); in [5], 0.675 (inactive); in assay [6], 0.779 (inactive); in assay [7], 0.207 (inactive). In addition, the z-score in [8] is -0.104 (inactive); in [9] it was -0.331. Moreover, the composite z-score in [4] was 0.329 (inactive); in assay [10], -0.0663.

With `CCOC(=O)[C@H](Cc1ccccc1)NC(=O)OC1CC(CCC2CC(CC)=NO2)OC2(CCCC(COC(=O)NCCC(C)C)O2)C1` (stereo not given in full), the z-score is 0.239 in assay [1]; 0.633 (inactive) in assay [2]; 0.264 (inactive) in assay [3]; 0.226 (inactive) in [5]; 0.136 (inactive) in assay [6]; 0.347 (inactive) in assay [7]. Also, the z-score was 0.205 (inactive) in assay [8] and 0.65 in assay [9]. For the same compound, the composite z-score in [4] was -0.133 (inactive); in assay [10], -0.22.

Take `CCOC(=O)[C@H](CC(C)C)NC(=O)CCC1CC(OC(=O)NCCc2ccc(F)cc2)CC2(CCCC(COC(=O)NCCC(C)C)O2)O1` (stereo not given in full): the z-score in assay [1] was -0.566; in [2], 1.2 (inactive); in [3] it was 0.214 (inactive); in assay [5], 0.532 (inactive); in [6], 0.821 (inactive); in assay [7] it was 0.334 (inactive). Moreover, the z-score in assay [8] was -0.139 (inactive); in assay [9], 0.398. In addition, the composite z-score in assay [4] was 0.322 (inactive); in assay [10] it was 0.0938.

As for `CC(CCC(=O)OC[C@H]1O[C@H](C#Cc2ccccc2)C=C[C@@H]1Oc1ccc(C)cc1)=NO[C@H](C)c1cn([C@H](CO)Cc2ccccc2)nn1`, the z-score was 0.151 in [1]; 0.815 (inactive) in assay [2]; -0.0044 (inactive) in assay [3]; 0.463 (inactive) in [5]; 1.78 (inactive) in assay [6]; 0.348 (inactive) in [7]. Moreover, the values for the z-score in [8] and in assay [9] were -0.0348 (inactive) and 0.274, respectively. The composite z-score in [4] is 1.1 (inactive); in assay [10], 0.0191.

As to `CON=Cc1ccc(C(=O)N2[C@H](c3ccc(C)cc3)[C@@H](C)CC[C@H]2C(=O)OC)cc1`, the z-score in assay [1] was 0.259; in assay [2] it was -2.35 (inactive); in [3] it was 0.37 (inactive); in [5] it was -0.066 (inactive); in assay [6], -0.308 (inactive); in [7], 0.743 (inactive). Further, the z-score is 0.0138 (inactive) in assay [8] and 0.589 in [9]. For the same compound, the composite z-score was 0.442 (inactive) in [4] and -0.0559 in [10].

As for `CO[C@H]1COC(=O)CC=C[C@@H](C)[C@H](OC)COC(=O)[C@@H]2CCCN2C(=O)CC=C[C@@H]1C`, the z-score in assay [1] is 0.251; in assay [2], -1.87 (inactive); in assay [3] it was 0.616 (inactive); in [5], -0.638 (inactive); in assay [6], -0.055 (inactive); in assay [7], 0.601 (inactive). For the same compound, the z-score in assay [8] is 0.53 (inactive); in assay [9] it was 0.136. Moreover, the composite z-score in assay [4] was 0.52 (inactive); in assay [10] it was 0.196.

In the case of `COC(=O)C=CCCc1coc(C=CCNC(=O)OC)n1`, the z-score in assay [1] was -0.658; in [2], -1.07 (inactive); in assay [3], 0.0455 (inactive); in assay [5], -0.27 (inactive); in [6] it was 0.237 (inactive); in [7], -1 (inactive). The z-score in assay [8] is -0.542 (inactive); in assay [9], -0.102. For the same compound, the figures for the composite z-score in assay [4] and in [10] were 0.979 (inactive) and 0.249, respectively.

Regarding `CCCNC(=O)OC[C@H]1O[C@H](CCON=C(C)CCC(=O)OC[C@H]2O[C@H](c3ccccc3)C=C[C@@H]2Oc2ccc(OC)cc2)C=C[C@@H]1Oc1ccc(OC)cc1`, the z-score in assay [1] is 0.704; in [2] it was 0.195 (inactive); in [3] it was 0.205 (inactive); in assay [5], 0.0525 (inactive); in assay [6], 0.17 (inactive); in [7], 0.629 (inactive). Besides, the results for the z-score in [8] and in assay [9] were 0.363 (inactive) and 1.31, respectively. The figures for the composite z-score in [4] and in assay [10] were -1.13 (inactive) and -0.171, respectively.

`CCOC(=O)[C@H](Cc1ccccc1)NC(=O)CCC1CC(OC(=O)NCCc2ccc(F)cc2)CC2(CCCC(COC(=O)NCc3ccccc3)O2)O1` (stereo not given in full): the z-score in [1] was 0.567; in [2] it was -0.298 (inactive); in assay [3] it was 0.159 (inactive); in [5] it was 0.013 (inactive); in assay [6], 0.694 (inactive); in assay [7] it was 0.321 (inactive). Besides, the z-score in assay [8] was -0.158 (inactive); in assay [9], -0.0066. In addition, the results for the composite z-score in [4] and in assay [10] were -0.447 (inactive) and -0.0525, respectively.
